The list is not random: actives were taken first. Their share in the collection is about 2.8%.
SENP8 block-1 – blocks the human protease SENP8 | 330,000 tested, 1.2% active | inhibition, % at 10 µM | purified SENP8, Z-RLRGG-aminoluciferin cleavage, luminescence | Q96LD8; in the data active = inhibition above about 50%
Target sequence (Q96LD8 whole entry, looked up): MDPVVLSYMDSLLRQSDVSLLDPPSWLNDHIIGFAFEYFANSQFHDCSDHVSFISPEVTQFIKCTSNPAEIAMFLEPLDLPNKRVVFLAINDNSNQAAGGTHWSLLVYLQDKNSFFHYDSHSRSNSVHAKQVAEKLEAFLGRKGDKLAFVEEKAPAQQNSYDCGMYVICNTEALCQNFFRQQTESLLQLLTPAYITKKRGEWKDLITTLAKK
SENP7 block – blocks the human protease SENP7. recombinant SENP7, Z-RLRGG-aminoluciferin luminescence, 40 min. inhibition, % at 5 µM. 330,000 tested, 1.5% active. AID 434973;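 active = inhibition above about 50% at the single test dose, limit read from the data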;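 also: plate controls were DMSO with enzyme for no effect and no enzyme buffer wells for full effect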
SENP6 inh – inhibitors of human SENP6 protease; Q9GZR1; Recombinant SENP6 catalytic domain, aminoluciferin luminescence; inhibition, % at 10 µM; 330,000 tested, 1.8% active; AID 2599;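 active = inhibition above about 50% at the single tested dose, limit read from the data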;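 also: plate controls were DMSO wells with enzyme for no effect and DMSO wells lacking enzyme for full effect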
SENP8 block-2 – blocks human SENP8 cleavage of Nedd8 substrate; Q96LD8; inhibition, % at 20 µM; AID 602440; recombinant SENP8, Nedd8 substrate fluorescence; 360,000 tested, 0.64% active; in the data active = inhibition mostly above about 40%, no sharp cut-off; inactive = mostly below about 27%
HSP90 refold inh – inhibitors of HSP90 luciferase refolding in rabbit reticulocyte lysate | luciferase refolding luminescence, 3 h | inhibition, % at 5.6 µM | 290,000 tested, 0.91% active | AID 1789;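 active = inhibition above the screen-wide mean plus 3 SD, computed separately per campaign, cut at about 16% in these data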;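 also: 0% = DMSO wells and 100% = 60 µM geldanamycin wells; inhibitors lower the luminescence because luciferase stays unfolded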
Platelet DG rel – modulates dense granule release in human platelets; 300,000 tested, 0.22% active; AID 1663; inhibition, %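 (compounds screened at 7.5 µM in platelet-rich plasma)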; human platelet-rich plasma, SFLLRN dense granule ATP release, luminescence;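 active = mean replicate score, as percent of positive control, at or above 50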
SENP8 conf – confirmation of human SENP8 protease inhibitors | 6,200 tested, 40% active | Recombinant SENP8, Z-RLRGG-aminoluciferin luminescence, 60 min | AID 488912 | inhibition, % at 12.5 µM | shares compounds with SENP7 block;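 active = mean inhibition across replicates above about 50%, limit read from the data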
SENP6 confirm – confirmation of human SENP6 protease inhibitors. inhibition, % at 12.5 µM. 6,200 tested, 58% active. recombinant SENP6, Z-RLRGG-aminoluciferin luminescence. shares compounds with SENP7 block
SENP7 confirm – confirmation of human SENP7 protease inhibitors | inhibition, % at 12.5 µM | AID 488917 | shares compounds with SENP7 block | recombinant SENP7, Z-RLRGG-aminoluciferin luminescence, 40 min | 6,200 tested, 69% active
Casp3 select – caspase-3 inhibition (SENP selectivity assay); shares compounds with SENP7 block; purified caspase-3, Z-DEVD-aminoluciferin luminescence, 60 min; inhibition, % at 12.5 µM; 6,200 tested, 60% active;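 active = mean inhibition above about 50%, limit read from the data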;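 also: plate controls were enzyme with DMSO for no effect and wells without caspase-3 for full effect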
Target sequence (P42574 28-227 limits assumed): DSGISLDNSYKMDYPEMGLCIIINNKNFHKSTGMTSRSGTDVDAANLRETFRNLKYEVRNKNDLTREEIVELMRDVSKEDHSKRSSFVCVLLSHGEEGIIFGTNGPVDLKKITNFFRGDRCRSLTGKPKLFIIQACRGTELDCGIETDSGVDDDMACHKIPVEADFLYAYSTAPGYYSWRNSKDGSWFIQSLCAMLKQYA
SENP luc ctr – luminescence interference (SENP counter-screen). shares compounds with SENP7 block. Pre-incubated SENP8/Z-RLRGG-aminoluciferin, luciferase luminescence interference. inhibition, % at 12.5 µM. 6,200 tested, 39% active. AID 488919;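 active = mean inhibition above about 50% when retested at one dose, limit read from the data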;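 also: plate controls were DMSO wells with completed reaction for no effect and substrate without enzyme for full effect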
* = called active by the depositor; i = inactive; nt = no result given.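 The calls were made as follows, unless noted: active = mean inhibition above about 50% in the one-dose retest (limit read from the data); inactive = the rest.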

SMILES | SENP8 block-1 | SENP7 block | SENP6 inh | SENP8 block-2 | HSP90 refold inh | Platelet DG rel | SENP8 conf | SENP6 confirm | SENP7 confirm | Casp3 select | SENP luc ctr
CC(=O)Nc1ccc2nc(NC(=O)c3ccco3)sc2c1 | 34 | 66* | 68* | -373 | 3 | 29 | 57* | 54* | 86* | 84* | 22
CCCN1CCC(N2CCN(c3ccc([N+](=O)[O-])cc3)CC2)CC1 | -4 | 6 | -12 | 24 | -4 | -4 | nt | nt | nt | nt | nt
CN(C)c1ccc(/C=N/NC(=O)c2ccnn2C)cc1 | 91* | 98* | 95* | -252 | 3 | 73* | 90* | 90* | 98* | 95* | 88*
O=C(Nc1ccc2c(c1)OCO2)c1cccc(Cl)c1 | 81* | 92* | 92* | 10 | -2 | 13 | -6 | 87* | 98* | 90* | 74*
CC(=O)Nc1nc(COc2ccc3ccccc3c2)cs1 | 37 | 62* | 62* | 10 | -5 | 3 | 44 | 47 | 81* | nt | 37
Cc1cc(C)n(C(C)CNS(=O)(=O)c2ccc(Cl)cc2)n1 (stereo not given) | 2 | 0 | -3 | 12 | 3 | -6 | nt | nt | nt | nt | nt
c1ccc2c(OCCCN3CCCCCC3)cccc2c1 | -8 | -8 | 10 | 23 | -4 | -3 | nt | nt | nt | nt | nt
CCc1nc2c(OCc3ccc(Cl)cc3Cl)cccn2c1N(C=O)Cc1ccc(OC)cc1 | nt | nt | nt | 10 | nt | nt | nt | nt | nt | nt | nt
Cc1cc(C)n(CC(O)Cn2c3ccc(Cl)cc3c3cc(Cl)ccc32)c(=O)n1 (stereo not given) | -7 | 95* | -9 | 4 | 3 | 3 | 2 | 4 | 7 | -2 | 2
O=c1[nH]c2cnn(-c3ccccc3)c2c(=O)n1O | nt | nt | nt | 8 | nt | nt | nt | nt | nt | nt | nt
CCOn1c(SCC)nc2ccccc2c1=O | -5 | 1 | -12 | 9 | 5 | 11 | nt | nt | nt | nt | nt
O=[N+]([O-])c1ccccc1N/N=C/c1ccc2c(c1)OCO2 | 82* | 96* | 34 | 26 | 1 | 27 | 14 | 16 | 14 | 25 | 4
CC(C)(C)CN1CCN(Cc2cccnc2)CC1CCO (stereo not given) | -1 | -2 | 9 | 21 | -2 | -2 | nt | nt | nt | nt | nt
CCCCN(C(=O)c1c(CC)noc1C)c1c(N)n(CCCC)c(=O)[nH]c1=O | -11 | 15 | -25 | -20 | nt | 1 | nt | nt | nt | nt | nt
CCCc1cc(C(=O)Nc2cccnc2Cl)no1 | -9 | 0 | -22 | 16 | 0 | 5 | nt | nt | nt | nt | nt
O=C(CSc1nc2ccccc2[nH]1)c1ccccc1F | 33 | 47 | 57* | 3 | 0 | -1 | 51* | 44 | 81* | 63* | 62*
CC(=O)Oc1ccc2nc(/C=C/c3ccccc3)oc(=O)c2c1 | 77* | 72* | 36 | -198 | -4 | 14 | 16 | 22 | 49 | 62* | 52*
O=C(CN1C(=O)c2ccccc2S1(=O)=O)c1ccccc1 | 11 | -2 | 6 | 2 | 6 | nt | nt | nt | nt | nt | nt
CC(/C=N/NC(=O)c1cccs1)=C\c1ccccc1 | 71* | 77* | 3 | -38 | 1 | 3 | 13 | 81* | 93* | 63* | 20
CCOCc1nnc(NC(=O)c2ccco2)s1 | 1 | 3 | -9 | 4 | 6 | -2 | nt | nt | nt | nt | nt
Oc1c(/C=C/C=C/C=Nc2ccccc2)sc(=S)n1Cc1ccccc1 | 6 | 4 | 7 | 38 | 8 | 7 | nt | nt | nt | nt | nt
Cc1ccccc1N=CC1=C(O)c2ccccc2C1=O | 93* | 102* | 98* | 40* | 10 | 58* | 94* | 98* | 102* | 97* | 54*

Screens (PubChem BioAssay)
